Results taken from PubChem BioAssay AID1159602 (The Scripps Research Institute Molecular Screening Center, 2016).
The campaign covered roughly 22,000 compounds. About 220 (1%) were called active. Cut-off read from the data, not from the text of the source: active = inhibition above about 35%; inactive = the rest. Shown is part of a subset that was picked to be rich in actives.

Target: Mitogen-activated protein kinase kinase kinase 5 (Homo sapiens) (UniProt Q99683)
Assay: blockers of MAP3K5 kinase activity – biochemical, AlphaScreen, primary screen (AID 1159602);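 note: 0% = median of compound wells and 100% = no enzyme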
Settings: AlphaScreen MKK6 phosphorylation by ASK1, luminescence; at 7.44 µM; stronger effect = higher value

Sequence of Mitogen-activated protein kinase kinase kinase 5 (Homo sapiens) (Q99683 whole entry, looked up): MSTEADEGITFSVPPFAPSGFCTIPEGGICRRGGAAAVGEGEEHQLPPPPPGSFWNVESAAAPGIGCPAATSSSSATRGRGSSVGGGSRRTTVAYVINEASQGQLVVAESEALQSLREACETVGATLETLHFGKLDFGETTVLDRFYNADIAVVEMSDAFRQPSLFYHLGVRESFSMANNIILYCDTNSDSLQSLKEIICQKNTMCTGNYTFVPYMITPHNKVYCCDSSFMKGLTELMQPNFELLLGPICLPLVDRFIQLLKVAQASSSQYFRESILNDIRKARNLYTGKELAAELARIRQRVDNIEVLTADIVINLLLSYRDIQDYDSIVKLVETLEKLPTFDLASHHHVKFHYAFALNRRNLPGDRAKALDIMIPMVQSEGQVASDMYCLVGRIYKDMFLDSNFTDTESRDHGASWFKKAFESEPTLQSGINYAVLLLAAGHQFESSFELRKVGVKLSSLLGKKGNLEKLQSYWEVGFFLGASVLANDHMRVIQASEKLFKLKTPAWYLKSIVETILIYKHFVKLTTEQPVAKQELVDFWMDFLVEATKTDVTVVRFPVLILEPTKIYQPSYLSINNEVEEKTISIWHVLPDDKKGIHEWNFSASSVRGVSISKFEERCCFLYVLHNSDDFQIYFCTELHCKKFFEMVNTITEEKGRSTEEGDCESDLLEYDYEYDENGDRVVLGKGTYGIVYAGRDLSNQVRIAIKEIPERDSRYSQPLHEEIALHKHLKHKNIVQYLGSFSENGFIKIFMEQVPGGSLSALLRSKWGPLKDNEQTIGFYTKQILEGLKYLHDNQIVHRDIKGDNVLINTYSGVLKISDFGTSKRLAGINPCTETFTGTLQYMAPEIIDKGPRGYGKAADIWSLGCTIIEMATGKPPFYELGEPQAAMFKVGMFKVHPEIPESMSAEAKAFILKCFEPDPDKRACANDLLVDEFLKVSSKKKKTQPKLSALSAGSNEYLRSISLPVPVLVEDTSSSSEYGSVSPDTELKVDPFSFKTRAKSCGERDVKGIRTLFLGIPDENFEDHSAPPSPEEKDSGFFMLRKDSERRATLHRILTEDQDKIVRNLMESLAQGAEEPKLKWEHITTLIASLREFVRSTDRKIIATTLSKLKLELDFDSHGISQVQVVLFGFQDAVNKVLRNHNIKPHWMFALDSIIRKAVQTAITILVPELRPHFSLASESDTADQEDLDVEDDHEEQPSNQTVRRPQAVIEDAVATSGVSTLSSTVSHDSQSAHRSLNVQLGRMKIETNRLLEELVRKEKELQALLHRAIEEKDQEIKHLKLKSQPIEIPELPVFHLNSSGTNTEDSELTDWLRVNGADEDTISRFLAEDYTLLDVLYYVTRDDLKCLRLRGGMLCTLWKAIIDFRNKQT

| Compound | inhibition |
| --- | --- |
| CCNc1nc(Nc2cc(OC)c(OC)c(OC)c2)c2ncn(-c3ccsc3)c2n1 | 8.63% (inactive) |
| CC(C)n1cnc2c(Nc3ccc(N4CCOCC4)cc3)nc(NC3CCC(O)CC3)nc21 (stereo not given) | 6.93% (inactive) |
| O=C1CCCN1CCn1cnc2c(NC3CC3)nc(NCc3ccc4c(c3)OCO4)nc21 | -15.8% (inactive) |
| CC(C)N(CCNc1nc(Nc2ccccc2)nc2c1ncn2C(C)C)C(C)C | 6.04% (inactive) |
| COc1cc(Nc2ncnc3c2nc(N2CCN(Cc4ccc5c(c4)OCO5)CC2)n3C(C)C)cc(OC)c1OC | 10.6% (inactive) |
| CC(=O)Nc1ccc(Nc2nc(N3CCc4ccccc4C3)nc3c2ncn3C(C)C)cc1 | 14% (inactive) |
| O=C(Cc1cccc(Br)c1)Nc1cnn(-c2cccc(C(=O)Nc3ccc(N4CCOCC4)cc3)c2)c1 | -2.11% (inactive) |
| CCN(CC)c1nc(NCCCN2CCCC2=O)nc(N2CCC(N3CCOCC3)CC2)n1 | 2.42% (inactive) |
| Cc1[nH]ncc1-c1ccc(NC(=O)CCc2ccccc2)cc1 | 1.62% (inactive) |
| CNC(=O)c1ccccc1Nc1ccnc(Nc2ccc(N3CCOCC3)cc2)c1 | 8.11% (inactive) |
| c1ccc2c(c1)OCC(c1cnc3ccc(-c4cn[nH]c4)cc3n1)O2 (stereo not given) | 14.4% (inactive) |
| Cc1cc(Nc2ccc3c(c2)OCO3)nc(Nc2cccc(N(C)C)c2)n1 | 62.2% (active) |
| COc1cc2nc(NCc3ccc4c(c3)OCO4)nc(Nc3ccc(NC(C)=O)cc3)c2cc1OC | 18.8% (inactive) |
| c1csc(-c2ccnc(Nc3ccc(N4CCOCC4)cc3)n2)c1 | 13.2% (inactive) |
| c1ccc2[nH]c(CNc3ncnc4nc(N5CCC(N6CCOCC6)CC5)[nH]c34)nc2c1 | -21.4% (inactive) |
| Cn1c(C2COc3ccccc3O2)nc2ccc(-c3cn[nH]c3)cc21 (stereo not given) | 8.71% (inactive) |
| CC(C)c1nc2ccc(-c3cn[nH]c3)cc2c(=O)[nH]1 | 12.2% (inactive) |
| CCN(CC)c1nc(NCc2nc3ccccc3[nH]2)nc(N2CCCC2CO)n1 (stereo not given) | -6.32% (inactive) |
| Nc1nc(NCCCN2CCCC2=O)cc(Nc2cnccn2)n1 | 0.26% (inactive) |
| FC(F)(F)c1ccc(Cn2cnc3c(NCc4nc5ccccc5[nH]4)nc(N4CCOCC4)nc32)cc1 | -1.96% (inactive) |
| NC(=O)c1ccc(-c2nc(NCCO)c3ncn(-c4ccsc4)c3n2)cc1 | 0.26% (inactive) |
| CN1CCN(c2nc(C3COc4ccccc4O3)nc3ccc(-c4cn[nH]c4)cc23)CC1 (stereo not given) | 41.7% (active) |
| Cc1cccc(CC(=O)Nc2cnn(-c3cccc(-c4nn[nH]n4)c3)c2)c1 | 1.78% (inactive) |
| c1ccc(CCNc2nccc(Nc3ccncn3)n2)cc1 | 1.01% (inactive) |
| O=C(NCCN1CCOCC1)c1cccc(-c2ccc(N3CCOCC3)nc2)c1 | 1.42% (inactive) |
| c1ccc(CN2CCC(Nc3nc(-c4csc5ccccc45)nc4c3ncn4C3CCCCC3)CC2)cc1 | -20.4% (inactive) |
| O=C(NC1CC1)c1ccc(-c2nc(NC3CCN(Cc4ccccc4)CC3)c3ncn(C4CCCCC4)c3n2)cc1 | 9.66% (inactive) |
| O=C([C@@H](O)CSc1ccc(Br)cc1)N1CCC(Nc2ccc3[nH]ncc3c2)CC1 | -0.23% (inactive) |

| Compound | inhibition |
| --- | --- |
| CC(C)[C@@H](O)C(=O)N1CCC[C@@H]1C(=O)Nc1ccc2[nH]ncc2c1 | 4.14% (inactive) |
| CCN(CC)c1nc(NCCc2ccc(O)cc2)nc(Nc2cc(OC)c(OC)c(OC)c2)n1 | 4.75% (inactive) |
| Cc1nn(C)c(C)c1-c1nc(NCCc2ccc(O)cc2)c2ncn(CCN3CCCC3=O)c2n1 | -10.9% (inactive) |
| FC(F)(F)c1cccc(CNc2ncnc3nc(N4CCC(N5CCOCC5)CC4)[nH]c23)c1 | -8.59% (inactive) |
| Cc1cccc(CC(=O)Nc2cnn(-c3cccc(C(=O)Nc4ccc(N5CCOCC5)cc4)c3)c2)c1 | 16.2% (inactive) |
| CCCN1CCN(c2c(Cl)cccc2NC(=O)Nc2ccc(Br)cc2)CC1 | -17.3% (inactive) |
| CN(C)c1cccc(Nc2ncc(C(=O)Nc3ccc4c(c3)OCO4)s2)c1 | 24.2% (inactive) |
| COc1cc2nc(Nc3cccc(N(C)C)c3)nc(Nc3cc(OC)c(OC)c(OC)c3)c2cc1OC | 36.7% (active) |
| COc1ccc(CCNc2cc(Nc3cc(OC)c(OC)c(OC)c3)nc(N)n2)cc1 | -1.19% (inactive) |
| CC(C)C[C@H](O)C(=O)NC1CCC(Nc2ccc3[nH]ncc3c2)CC1 (stereo not given in full) | -17% (inactive) |
| O=C(c1cccnc1)N1CCCC(Nc2ccc3[nH]ncc3c2)C1 (stereo not given) | -32% (inactive) |
| CCCNc1ncnc2c1nc(N1CCN(c3ccccn3)CC1)n2C(C)C | -14.9% (inactive) |
| COc1cc(NC(=O)[C@H](N)c2ccc(F)cc2)c(F)cc1-c1cn[nH]c1 | 8.67% (inactive) |
| c1ccc(CN2CCC(Nc3nc(N4CCc5ccccc5C4)nc4c3ncn4-c3ccsc3)CC2)cc1 | 9.04% (inactive) |
| CCN(CC)C(=O)C1CCCN(c2nc(NCc3cccc(C(F)(F)F)c3)c3cc(OC)c(OC)cc3n2)C1 (stereo not given) | 3.43% (inactive) |
| Nc1cccc(-c2nc(NCc3nc4ccccc4[nH]3)c3ncn(Cc4ccc(C(F)(F)F)cc4)c3n2)c1 | -18.3% (inactive) |
| COc1cc2nc(Nc3ccc4ncccc4c3)nc(Nc3ccc(NC(C)=O)cc3)c2cc1OC | 35.6% (active) |
| O=C(Nc1cccc(Cl)c1N1CCC(N2CCCCC2)CC1)c1ccc(Br)o1 | 9.68% (inactive) |
| COc1cc2nc(N3CCN(c4ccccn4)CC3)nc(NCc3nc4ccccc4[nH]3)c2cc1OC | -8.78% (inactive) |
| CC(C)N(CCNC(=O)c1ccnc(Nc2ccc(C(F)(F)F)cc2)c1)C(C)C | 7.8% (inactive) |
| CC(=O)c1cccc(-c2nc3ccc(C(=O)NC4CCN(Cc5ccccc5)CC4)cc3s2)c1 | -0.28% (inactive) |
| O=C(NCc1cccc(C(F)(F)F)c1)c1csc(NCc2ccc3c(c2)OCO3)n1 | 8.66% (inactive) |
| CCN(CC)C(=O)C1CCCN(c2nc3ncnc(NCCN4CCOCC4)c3[nH]2)C1 (stereo not given) | 1.62% (inactive) |
| FC(F)(F)c1ccc(Cn2cnc3c(NCc4cccc(C(F)(F)F)c4)nc(Nc4ccc(N5CCOCC5)cc4)nc32)cc1 | 12.8% (inactive) |
| O=C1CCCN1CCCNc1nc(-c2ccccc2)nc2nc[nH]c12 | -3.38% (inactive) |
| FC(F)(F)c1cccc(CNc2ncnc3nc(Nc4ccncn4)[nH]c23)c1 | 14.3% (inactive) |
| COc1cc2nc(Cl)nc(NC3CC3)c2cc1OC | -7.49% (inactive) |
